# Sampled rows, rich in hits. Any-hit rate of the full collection: about 1.1%.
# BJeLR lethal: BJeLR cell viability loss | inhibition, % (test concentration not listed) | 300,000 tested, 0.17% active | BJeLR (HRASV12) viability, CellTiter-Glo ATP luminescence, 48 h; in the data active means inhibition above about 50%
# MazF activator: MazEF (E. coli) toxin RNase activation; P0AE70; FAM/BHQ RNA-DNA oligo cleavage fluorescence, 5 h; activation, % at 20 µM; 350,000 tested, 0.32% active; AID 504720; in the data active means activation above about 50%
# Target sequence (P0AE70 whole entry, looked up): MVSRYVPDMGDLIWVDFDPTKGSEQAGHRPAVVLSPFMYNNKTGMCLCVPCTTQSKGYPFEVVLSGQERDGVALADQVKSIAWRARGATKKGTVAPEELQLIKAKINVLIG
# PrP 5UTR inh: inhibition of PrP 5' UTR reporter expression; AID 488862; inhibition, % (concentration not given with the values); cell-based PrP 5' UTR mRNA reporter, plate reader; 340,000 tested, 0.35% active; in the data active means inhibition above about 52%; further: 0 = median of the neutral control wells
# PrPC surface inh: cell surface PrPC inhibition, primary TR-FRET screen | P04156 | TR-FRET read-out | inhibition, % at 13.8 µM | 370,000 tested, 0.43% active; in the data active means inhibition above about 24%; further: 0% = median of the test wells and 100% = reference compound wells
# PrP UTR cherry: prion 5' UTR mRNA inhibition, cherry-pick retest | shares compounds with PrP 5UTR inh | cell-based prion protein 5' UTR reporter, plate reader | inhibition, % at 2.5 µM | 1,100 tested, 48% active | AID 504592; in the data active means inhibition above about 54%
# * = called active by the depositor; ? = inconclusive; . = not tested or not shown.
SMILES,BJeLR lethal,MazF activator,PrP 5UTR inh,PrPC surface inh,PrP UTR cherry
CC(=O)n1cc(-c2ccncc2)c2ccccc21,-3,10,55*,0,-3
O=c1cc(CN2CCc3ccccc32)nc2sccn12,5,-4,5,0,.
CCN(CCO)c1ccc(N=Nc2cc(C)[nH]n2)cc1,-2,-34,61*,-38,62*
Cc1ccc(-c2nc(-c3ccccn3)no2)cc1,49,3,86*,-7,91*
Cc1ccc(-c2cn3nc(C)c(C)nc3n2)cc1,7,-5,67*,-31,65*
Cc1cc(NC(=O)c2ccc(Br)c([N+](=O)[O-])c2)no1,8,7,83*,-27,-7
CCCCN1C=CC(=C2C(=O)c3ccccc3C2=O)C=C1,65*,-13,87*,-29,92*
N#C/C(=C\c1ccc(O)c(O)c1)C(=O)c1ccc(O)c(O)c1,.,-51,-16,3,.
O=C1OCC2=C1C(c1ccc3c(c1)OCO3)c1cc3c(cc1O2)OCO3 (stereo not drawn),.,6,4,5,.
Cc1ccc(C(=O)Nc2ccc3c(c2)OCCO3)c(C)c1,9,0,71*,6,?
COc1ccc(C(=O)NN(C)c2nc(C(F)(F)F)nc3ccccc23)cc1,60*,6,71*,8,90*
O=C(OC12CCCN(C1)/C(=C/c1cccnc1)C2)c1ccc(F)cc1 (stereo not drawn),.,.,.,11,.
Cc1ccc(-n2nnc(-c3nccs3)n2)cc1,23,1,77*,0,62*
CCN1CCCCC(NC(=O)c2ccccc2OC)C1=O (stereo not drawn),.,.,.,-4,.
CC(NC(N)=O)C12CC3CC(CC(C3)C1)C2 (stereo not drawn),-7,-12,2,0,.
CCN(CC)S(=O)(=O)c1ccc(N2CCCC2)c(NC(=O)CN2C(=O)NC3(CCCC3)C2=O)c1,-1,6,77*,-5,14
CC(C)OC(=O)c1cc(C(=O)c2cc(Br)ccc2O)coc1=N,-11,-4,63*,-2,-15
CCNC(=O)N1CCN(c2ccc(N3CCN(Cc4ccccc4)[C@H](C)C3)c(C)c2)[C@H](C)C1,.,.,.,5,.
Nc1nc2c(ncn2[C@@H]2O[C@H](C(=O)N[C@H](Cc3ccccc3)C(=O)O)[C@@H](O)[C@H]2O)c(=O)[nH]1,.,.,.,1,.
O=C(O)c1ccccc1Nc1cc(Cl)c2nonc2c1[N+](=O)[O-],7,2,-15,-23,.
N#Cc1c(NC(=O)CSc2ncn[nH]2)sc2c1CCCC2,0,-2,68*,9,67*
CSc1nc(-c2ccco2)nn1C(=O)c1cccs1,-9,-6,-12,0,.
COc1cc(SC)ccc1C(=O)Nc1ccc(Cl)cn1,-4,-7,60*,3,55*
Cc1c(C)c2ccc(OCC(=O)Nc3ccccn3)c(C)c2oc1=O,29,-1,93*,-3,94*
O=C(CSc1nnc(-c2cccnc2)n1-c1ccc(Cl)cc1)Nc1cccc2ccccc12,.,.,.,-3,.
SMILES,BJeLR lethal,MazF activator,PrP 5UTR inh,PrPC surface inh,PrP UTR cherry
Cc1nn(-c2ccccc2)c(Cl)c1C(=O)NCCCCNC(=O)c1c(C)nn(-c2ccccc2)c1Cl,-14,1,74*,-3,6
C[C@H]1NS(=O)(=O)c2cccc(Cl)c2O[C@@H]1c1ccccc1,.,.,.,-1,.
O=C(c1ccc(F)cc1)N1CCOCC1,3,10,69*,4,-18
Cc1ccc(C(=O)N2CCC(Oc3cccnc3)CC2)c(C)c1,.,.,.,6,.
COc1cc2cc(c1Cl)N(C)C(=O)CC(OC(=O)C(C)N(C)C(C)=O)C1(C)OC1C(C)C1CC(O)(NC(=O)O1)C(OC)C=CC=C(C)C2 (stereo not drawn),.,13,53*,10,92*
COc1ccccc1CNC(=O)CCc1cn(C)c2ccccc12,-6,7,66*,7,-1
CC1CCN(C(=O)c2ccc(COc3ccccc3Cl)o2)CC1,-7,-2,77*,10,-6
Cc1nnc(SCC(=O)NC2CCCC2)n1-c1ccccc1,.,4,-17,-2,.
Cc1ccc(C(=O)c2cc([N+](=O)[O-])ccc2N2CCCCC2)cc1,39,-6,56*,2,86*
COc1cc2c(c(OC)c1OC)-c1ccc(O)cc1C(NC(C)=O)CC2 (stereo not drawn),.,-14,73*,1,87*
COc1ccccc1[C@H]1C(c2cccc(Cl)c2)=NN(c2ccccc2)[C@@H]1CO,.,-10,72*,.,-5
CS(=O)(=O)Nc1ccccc1C(=O)NCC1(N2CCCCC2)CCCCC1,-1,3,67*,3,-4
CC(OC(=O)CCN=C1NS(=O)(=O)c2ccccc21)C(=O)NCc1ccccc1 (stereo not drawn),8,4,67*,4,-14
CCOC(=O)C1CSCCS(=O)(=O)N1Cc1cccc(Cl)c1 (stereo not drawn),.,.,.,2,.
O=S(=O)(c1sccc1Br)n1c(CN2CCOCC2)nc2ccccc21,.,.,.,-5,.
COc1ccc(C2CC(=O)Oc3cc4c(cc32)OCO4)cc1 (stereo not drawn),.,-3,53*,-1,-7
COC(=O)Cc1ccc(NC(=O)c2ccc(C(C)(C)C)cc2)cc1,13,0,79*,8,65*
C[C@@H]1O[C@@H](O[C@H]2C[C@@H](O)[C@]3(CO)[C@H]4[C@H](O)C[C@]5(C)[C@@H](C6=CC(=O)OC6)CC[C@]5(O)[C@@H]4CC[C@]3(O)C2)[C@H](O)[C@H](O)[C@H]1O,80*,-3,92*,.,90*
COc1ccccc1C(=O)N/C(N)=N/c1nc2ccccc2o1,-17,61*,-66,-2,.
Fc1ccc(Cn2ccc3ccc(-c4ccc5ccn(Cc6ccc(F)cc6)c5c4)cc32)cc1,.,.,.,6,.
c1ccc(-c2ccc(-c3nc(-c4ccccn4)no3)cc2)cc1,81*,-1,89*,3,91*
CCN=C1S/C(=C/c2cc(C)n(-c3ccc(Cl)cc3F)c2C)C(=O)N1CC,.,.,.,7,.
O=C(OCC#CCSc1nnc(-c2cccc3ccccc23)o1)c1cc(F)c(F)c(F)c1,.,.,.,-2,.
CN(CC(=O)Nc1cccc(F)c1)CC(=O)N(C)CC(=O)Nc1ccccc1Br,.,5,91*,-5,-30
COc1ccc(NC(=O)c2cccc([N+](=O)[O-])c2)cc1,-3,1,-33,-13,.
